This excerpt belongs to a sample that is enriched for hits.
VDR inh: vitamin D3 receptor (human) inhibition; VDR-SRC2-3 peptide fluorescence polarization, 2 h; Potency, µM, for the others: max response, negative = inhibition, most hits filed as inhibitors; 0.93% of 400,000 active; further: on the % scale 0 is the no-effect control and ±100 the full control effect
Target sequence (P11473 whole entry, looked up): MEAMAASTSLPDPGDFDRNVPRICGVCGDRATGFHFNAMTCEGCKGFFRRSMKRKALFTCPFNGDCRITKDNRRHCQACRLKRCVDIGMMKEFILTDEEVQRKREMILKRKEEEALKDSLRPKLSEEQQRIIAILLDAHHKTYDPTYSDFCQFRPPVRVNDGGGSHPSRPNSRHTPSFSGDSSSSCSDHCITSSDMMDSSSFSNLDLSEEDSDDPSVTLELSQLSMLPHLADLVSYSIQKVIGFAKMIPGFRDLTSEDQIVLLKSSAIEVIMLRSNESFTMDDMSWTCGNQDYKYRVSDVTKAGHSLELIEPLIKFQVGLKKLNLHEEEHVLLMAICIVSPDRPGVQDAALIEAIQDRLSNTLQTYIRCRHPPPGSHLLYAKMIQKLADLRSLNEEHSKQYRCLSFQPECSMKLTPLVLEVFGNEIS
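Compounds are added to VDR with labelled SRC2-3 coactivator peptide and held 2 h at room temperature. Inhibition of the VDR–peptide interaction is then read as a change in fluorescence polarization.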
Glioma ERSR ind: inducers of ER stress response in human glioma cells; U87-MG GRP78 promoter luciferase reporter, 16 h; Potency, µM, inactives show at the highest dose activation, actives largely listed as activators; 0.02% of 420,000 active; AID 602332; further: series mostly up to about 76 µM; % of control where 0% means no effect; nearly all actives have a fitted effect of over 35% in size
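Stably transfected U87-MG human glioma cells carrying a GRP78-based luminescent sensor were seeded at 1000 cells/well, pin-dosed with compounds and incubated 16 h. Luciferase reagent was then added, and end-point luminescence was read after 10 min at room temperature.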
Sfp inh: Sfp phosphopantetheinyl transferase inhibition; Q9F4F7; Biochemical Sfp PPTase activity, qHTS; Potency, µM, without a hit: largest response in the series, negative = inhibition, most hits filed as inhibitors; 3.5% of 310,000 active; AID 1490;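 further: the enzyme is Sfp with the accession as filed and its product quenches rhodamine fluorescence; 0% = enzyme reaction without inhibitor and -100% = no enzyme wells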
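Sfp 15 nM + cpd, 15 min RT; start w/ rhodamine-CoA 5 uM, BHQ-2-YbbR 12.5 uM (final); 50 mM Hepes pH 7.6, 10 mM MgCl2, 0.01% NP-40, 0.01% BSA; read 525/598 nm at 0 and 30 min.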
12-LOX inh: inhibitors of human 12S-lipoxygenase ALOX12 | P18054 | Potency, µM (highest dose often 108 µM), for the others: at the top dose activity change, negative = inhibition, most hits filed as inhibitors | purified 12hLO, xylenol orange hydroperoxide absorbance | 1.1% of 580,000 active | AID 1671190; further: on the % scale 0 is the no-effect control and ±100 the full control effect
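Purified human 12hLO (150 nM final) in 25 mM Hepes, 0.01% Triton X-100, pH 7.0 was preincubated 15 min at room temperature with compound. Then 40 uM arachidonic acid was added, 30 min. Hydroperoxide was read by Fe-XO absorbance ratio 573/405 nm.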
G9a block: inhibitors of human histone lysine methyltransferase G9a; Q96KQ7; G9a H3K9 monomethylation, AlphaScreen, 2 h; Potency, µM (top dose mostly 102 µM), inactives show at the top dose activity, negative = inhibition, actives largely listed as inhibitors; 8.8% of 350,000 active; AID 504332; further: on the % scale 0 is the no-effect control and ±100 the full control effect; nearly all actives have a fitted effect of over 75% in size
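Readings reflect AlphaScreen signal from monomethyl-H3K9 antibody detection. HMT at 20 nM; substrate b-H3K9 500 nM; cofactor SAM 20 uM; 2 h RT reaction; compounds tested as titrations in qHTS with 15 min preincubation.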
Starred values were filed as active, the others as inactive; ? = inconclusive; · = no result shown; [ ] = remark or other dose. The call rests on the fitted dose curve; in most records, active means well fitted curve in the direction sought with a large enough effect; inconclusive means small, poorly fitted or top-dose-only effect, or another doubt; inactive means no such curve, though single readings can be large; an effect the other way counts as inactive or inconclusive. Potency means the concentration at half of the fitted maximal effect.

SMILES	VDR inh	Glioma ERSR ind	Sfp inh	12-LOX inh	G9a block
CCCCOC(=O)CSc1nc2c(c(=O)[nH]c(=O)n2C)n1C/C=C(\C)Cl	-12%	-8%	-3%	?	16µM*
COc1ccc(-c2nn3c(-c4ccco4)nnc3s2)cc1OC	3%	-2%	?	0%	7%[12.7 µM]
O=C(CN1C(=O)/C(=C/c2ccco2)SC1=S)Nc1ccc(C(=O)O)c(O)c1	9%	-7%	50µM*	28µM*	·
Cc1ccc(NC(=O)CCNc2cnc3cnccn23)cc1F	·	·	·	50µM*	·
CC(C)=CCN1C[C@H](NC(=O)CCc2cccs2)C[C@H]1C(=O)NC(C)C	·	·	·	73%	·
COc1cccc2cc(-c3ccnc(N)n3)oc12	9%	-1%	-1%	-15%	-30%
C=CCn1c(SCc2coc(-c3ccc(F)cc3)n2)nnc1C1CCS(=O)(=O)C1 (configuration not stated)	·	·	·	-5%	·
O=S(=O)(NCCO)c1ccc2c(c1)Cc1cc(S(=O)(=O)NCCO)ccc1-2	-13%	-1%	12%	14%	6%
COc1ccc2c(c1)cc(CNc1ccc(OC)c(OC)c1)c(=O)n2CC(=O)Nc1ccccc1C	2%	-1%	·	-17%	?
COc1cc(NS(=O)(=O)c2cccc3nsnc23)cc(OC)c1	7%	1%	-6%	?	2µM*
CCOC(=O)c1ccc(NS(=O)(=O)c2ccc3[nH]c4c(c3c2)CCCCC4)cc1	2%	2%	·	?	-43%[59 µM]
Cc1cc(NCc2ccccn2)ccc1Br	-5%	8%	-15%	?	25µM*
N#Cc1ccc(/C=C/C(=O)N(Cc2ccc(C(F)(F)F)cc2)C2CC2)cc1	·	·	·	1%	·
CC(C)OC(=O)CNc1n[nH]c(=S)[nH]c1=O	-8%	-1%	45µM*	-10%	25µM*
Nc1ccc2nc(-c3ccccc3)[nH]c2c1	-13%	-7%	-19%	-13%	-10%[59 µM]
COc1ccc(/C=C2\CN(Cc3ccccc3)C/C(=C\c3ccc(OC)cc3)C2=O)cc1	-19%	16%	?	-22%	18µM*
CCOC(=O)c1c(-c2ccccc2)csc1NC(=S)N(CC)CC	-17%	-4%	-3%	-9%	22µM*
CCc1ccc(N2CCN(CCNC(=O)Nc3ccc(OC)cc3)CC2)cc1	-16%	-2%	8%	?	0%[0.501 µM]
COc1cc(C2/C(=C(\O)c3cc(C)ccc3C)C(=O)C(=O)N2CCN(C)C)ccc1O (configuration not stated)	8%	-7%	-9%	0%	50µM*
O=S(=O)(c1ccccc1)n1nc(NCc2ccccc2)nc1NCc1ccccc1	·	·	·	4%	·
COc1ccc2[nH]c(C)cc2c1	·	2%	·	·	·
Oc1[nH]c(=S)sc1C=C1N=c2ccccc2=N1	-6%	8%	3%	0%	?
Cc1ccc2oc(-c3ccc(Cl)cc3)nc2c1	·	·	·	-1%	·
CC12CC3CC(C)(C1)CC(NC(=O)c1cccc4c(Br)cccc14)(C3)C2	·	·	·	0%	·
CCOc1cc(CNc2cccc3ccccc23)cc(Br)c1OCC(=O)NC(C)(C)C	0%	-2%	17%	·	-3%[12.7 µM]
SMILES	VDR inh	Glioma ERSR ind	Sfp inh	12-LOX inh	G9a block
N=c1c(S(=O)(=O)c2ccccc2)cc2c(=O)n3ccccc3nc2n1CCCN1CCOCC1	-17%	-4%	-26%	?	79µM*
CCc1ccc(NC(=S)/N=C(\N)Nc2nc(C)c3cc(CC)ccc3n2)cc1	?	-9%	27%	35µM*	-4%[59 µM]
O=C(/C=C/c1ccc(F)cc1)NC(=S)NNC(=O)[C@H]1C[C@@H]1c1ccccc1	-6%	1%	19%	?	35µM*
COc1ccc(C(=S)N2CCOCC2)cc1OC(=O)c1ccc([N+](=O)[O-])cc1	?	-1%	50µM*	25µM*	10µM*
COc1ccc(C(=S)N2CCOCC2)cc1OC(=O)c1cc(OC)c(OC)c(OC)c1	?	2%	45µM*	?	7.9µM*
O=C(CCCC(=O)OCC(=O)c1ccc(Br)cc1)OCC(=O)c1ccc(Br)cc1	·	·	·	-21%	·
CCOC(=O)C(=O)Nc1nnc(C2CCCCC2)s1	-13%	-1%	?	?	8.9µM*
Cc1cccc2c(C(=O)O)cc(-c3ccco3)nc12	·	·	·	8.9µM*	·
CCn1c(SCc2cccc(C(F)(F)F)c2)nnc1-c1ccco1	-4%	-1%	-1%	50µM*	?
COc1ccc(COc2cccc3ccc(C)nc23)cc1F	23%	4%	-2%	-12%	28%
CC(Sc1nnc(-c2ccco2)o1)C(=O)NCCC1=CCCCC1 (configuration not stated)	-8%	-3%	8%	13%	50µM*
COc1ccc(OC)c(CNCc2cccn2-c2nnc(N3CCOCC3)s2)c1	·	·	·	52%	·
CCc1ccc(N=C2NC(=O)/C(=C/c3cc(OC)c(OC)c(OC)c3)S2)cc1	-3%	13%	-12%	5%	27%
Cc1ccc(NC(=S)c2ccc3ccccc3n2)c(C)c1	79µM*	5%	22µM*	-27%	8.9µM*
Cc1ccc(N2CCN(CC(O)COc3cccc(C)c3)CC2)cc1 (configuration not stated)	-7%	-2%	-6%	-17%	?
COc1ccc(CC2C(=O)OC(C)(C)OC2=O)cc1	-8%	-4%	15%	?	40µM*
COc1ccccc1-n1c(CNC(=O)c2ccco2)n[nH]c1=S	-8%	1%	-2%	-13%	25µM*
CCOC(=O)C1=C(C)NC2=C(C(=O)CCC2)C1c1ccc(N(C)C)cc1 (configuration not stated)	0%	-1%	18%	24%	?
C/C(=N\Nc1ncc(Cl)cc1Cl)c1ccc(OC(F)F)cc1	-10%	2%	56µM*	0%	29%
CCN(c1ccc(NC(=O)COC(=O)c2ccc(C)c(S(=O)(=O)N3CCOCC3)c2)cc1)C(C)C	-5%	-4%	-8%	-5%	4.5µM*
O=C(Cn1cnc(S(=O)(=O)N2CCOCC2)c1)Nc1ccc(F)cc1F	·	·	·	3%	·
COc1ccc(Nc2cnc3ccc(-c4ccccc4)nn23)cn1	·	·	·	46%[176 µM]	·
COc1ccc(Nc2nc(-c3cccs3)cs2)c(OC)c1	2%	5%	?	?	11µM*
CN1C(=O)/C(=C2\SC(N3CCCCCC3)=NC2=O)c2ccccc21	1%	9%	-12%	-20%	40µM*
NC(=O)CSc1oc(-c2ccco2)nc1S(=O)(=O)c1ccc(Br)cc1	-1%	-3%	-13%	?	28µM*
